Consider 4 compounds from PubChem BioAssay (EPA / NIEHS).

Records with an inconclusive call do not appear. Calls of active or inactive are those of the source. How the source made its calls, unless noted: active means hit-call score of the fitted dose curve at least 0.9, where 1 is the maximum; inactive means score below 0.9.

Test [1] can be described thus: ACEA_ER_80hr: ACEA Biosciences xCELLigence Real-Time Cell Analysis on Estrogen Receptor Agonism for Proliferation (AID 2282667; active means hit-call score of the fitted dose curve at least 0.9, where 1 is the maximum). The conditions noted are these: T47D proliferation, impedance (xCELLigence), 80 h. In short, it runs like this:
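Real-time electrical impedance tracked growth of the human breast line T47D, with the 80 h post-dosing value used. Dosing spanned eight 1:4 steps down from a 100 uM final top concentration, run in duplicate.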

A short description of test [2]: ATG_CRE_CIS: Attagene CIS-FACTORIAL HepG2 Assay for human cAMP Responsive Element (CRE) binding protein 3 (AID 2282926). The conditions noted are these: HepG2 CRE cis-reporter, Attagene multiplexed mRNA; actives raise or lower the signal. In a few lines:
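Assay format: transient reporter transfection of HepG2, 24 h treatment, total RNA isolation with DNase I step. Reporter abundance read by fluorescence after PCR and capillary separation; DMSO-normalised gain or loss fitting.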

Test [3] deals with CCAAT/enhancer-binding protein beta (Homo sapiens) (UniProt P17676). In words: ATG_C_EBP_CIS: Attagene CIS-FACTORIAL HepG2 Assay for human CCAAT/Enhancer Binding Protein (C/EBP) beta (AID 2282927). The conditions noted are these: HepG2 Attagene cis-factorial transcription factor reporter; actives raise or lower the signal. In short, it runs like this:
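HepG2, transient MRTU transfection, 24 h treatment. RT-PCR plus CE fluorescence; DMSO negative control, bidirectional fit.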

A short description of test [4]: ATG_CMV_CIS: Attagene CIS-FACTORIAL HepG2 Assay for human CMV (Internal Marker) (AID 2282928).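 Further: endpoint acts as a background internal control marker rather than a target.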 Conditions: HepG2 CMV promoter reporter, transcription factor profiling; actives raise or lower the signal. In short, it runs like this: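 Reporter transcripts from transfected HepG2 cells are isolated after 24 h of chemical dosing, reverse-transcribed and amplified. Fragments labeled with 6-FAM are cut with HpaI and quantified by capillary electrophoresis; DMSO defines baseline.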

The nature of test [5]: ATG_DR4_LXR_CIS: Attagene CIS-FACTORIAL HepG2 Assay for human Liver X Receptor (LXR), DR4 submotif (AID 2282929). Conditions: HepG2 Attagene DR4 cis-reporter, mRNA transcription; actives raise or lower the signal. In a few lines:
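Fluorescence intensity of labelled reporter cDNA fragments, separated by capillary electrophoresis, gives the signal. HepG2 cells bearing cis-regulated reporter constructs were treated 24 h; activity fitted bidirectionally relative to DMSO negative control.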

The target in test [6] is Aryl hydrocarbon receptor (Homo sapiens) (UniProt P35869). In words: ATG_Ahr_CIS: Attagene CIS-FACTORIAL HepG2 Assay for human Aryl Hydrocarbon Receptor (Ahr) (AID 2282930). Conditions: HepG2 AhR cis-factorial reporter transcription; actives raise or lower the signal. In a few lines:
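Endogenous factor activity is tracked through cis-promoter reporter units transfected into HepG2 cells. Transcript levels at 24 h are read by fluorescent RT-PCR and capillary electrophoresis, with activity in either direction scored relative to DMSO.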

A short description of test [7]: ATG_AP_1_CIS: Attagene CIS-FACTORIAL HepG2 Assay for human Activator Protein 1 (AP-1) (AID 2282931). The conditions noted are these: HepG2 Attagene cis-factorial AP-1 reporter mRNA; actives raise or lower the signal. In a few lines: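 Multiplexed HepG2 reporter assay, 24 h dosing. mRNA induction detected by RT-PCR plus capillary electrophoresis. Activity fitted in both directions against DMSO.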

Test [8] is described as follows: ATG_AP_2_CIS: Attagene CIS-FACTORIAL HepG2 Assay for human Activator Protein 2 (AP-2) (AID 2282932). The conditions noted are these: HepG2 AP-2 cis-reporter, Attagene transcription factor profiling; actives raise or lower the signal. In short, it runs like this:
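Read-out: fluorescent reporter mRNA via RT-PCR and capillary electrophoresis, 24 h post-dose in transiently transfected HepG2. Endogenous factors drive cis-promoter reporters; gain or loss of signal fitted bidirectionally against DMSO.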

The nature of test [9]: ATG_BRE_CIS: Attagene CIS-FACTORIAL HepG2 Assay for human Bone Morphogenetic Protein (BMP) Response Element (BRE) (AID 2282933). Conditions: HepG2 BMP response element reporter, Attagene transcription factor profiling; actives raise or lower the signal. In a few lines:
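Endogenous transcription factor activity at a BMP response element was monitored in transfected HepG2 cells 24 h after dosing. Fluorescent RT-PCR products were resolved by capillary electrophoresis, and activity was fitted in both directions versus DMSO.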

Test [10] addresses Retinoic acid receptor alpha (Homo sapiens) (UniProt P10276). Description: ATG_DR5_RAR_CIS: Attagene CIS-FACTORIAL HepG2 Assay for human Retinoic Acid Receptor Alpha (RARE), DR5 submotif (AID 2282934).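 On AC50: reporter responds to endogenous RAR alpha beta and gamma in HepG2 not RARA alone.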 The conditions noted are these: HepG2 Attagene cis-factorial RARE DR5 reporter, mRNA; actives raise or lower the signal. In a few lines: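 After 24 h of chemical exposure, transiently transfected HepG2 cells were lysed for total RNA; the DR5-regulated reporter transcript was quantified via RT-PCR and capillary electrophoresis, with activity fitted bidirectionally against DMSO.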

Test [11] concerns the target Transcription factor E2F1 (Homo sapiens) (UniProt Q01094). Description: ATG_E2F_CIS: Attagene CIS-FACTORIAL HepG2 Assay for human E2F Transcription Factor 1 (AID 2282935). Conditions: HepG2 Attagene cis-reporter, E2F reporter RNA transcripts; actives raise or lower the signal. In short, it runs like this:
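Transient MRTU transfection of HepG2; 24 h compound exposure; RNA → oligo(dT) RT → PCR → FAM label → HpaI cut → CE fluorescence. Gain/loss of signal fit against DMSO.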

Test [12] in a line: ATG_E_Box_CIS: Attagene CIS-FACTORIAL HepG2 Assay for human Enhancer Box (E-box) (AID 2282936). Conditions: HepG2 E-box cis-reporter transcription, actives raise or lower the signal. In a few lines:
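Transiently transfected HepG2, endogenous TF-driven reporters, 24 h dosing. Readout: RT-PCR plus capillary electrophoresis of fluorescent reporter fragments. Gain or loss of signal fitted bidirectionally against DMSO baseline.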

Test [13] is described as follows: ATG_M_61_CIS: Attagene CIS-FACTORIAL HepG2 Assay for M61 Transcription Factor (Internal Marker) (AID 2282937). Conditions: HepG2 Attagene CIS-FACTORIAL M61 internal marker reporter; actives raise or lower the signal. In a few lines:
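Endogenous transcription factor activity in HepG2 is read through transiently transfected cis-element reporter units. After 24 h dosing, RNA undergoes reverse transcription, PCR and primer extension with 6-FAM before capillary electrophoresis; DMSO-referenced bidirectional fit.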

Test [14] can be described thus: ATG_EGR_CIS: Attagene CIS-FACTORIAL HepG2 Assay for human Early Growth Response 1 (EGR1) (AID 2282938). Conditions: HepG2 Attagene CIS-FACTORIAL EGR reporter mRNA; actives raise or lower the signal. In a few lines:
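Activity is taken as induction or loss of reporter mRNA versus DMSO, fitted bidirectionally. Transcripts from cis-regulated reporter units in transiently transfected HepG2 were measured after 24 h by RT-PCR with capillary electrophoresis.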

Test [15] is described as follows: ATG_M_19_CIS: Attagene CIS-FACTORIAL HepG2 Assay for M19 Transcription Factor (Internal Marker) (AID 2282939). Conditions: HepG2 Attagene CIS-FACTORIAL M19 internal marker reporter; actives raise or lower the signal. In short, it runs like this: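 Background-control endpoint from a multiplexed HepG2 reporter panel. Cells carrying cis-regulated reporter constructs are treated 24 h, then reporter transcripts are amplified, fluorescently labelled and sized by capillary electrophoresis. DMSO defines baseline.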

Test [16] is described as follows: ATG_ERE_CIS: Attagene CIS-FACTORIAL HepG2 Assay for Estrogen Response Element (ERE) (AID 2282940). Conditions: HepG2 ERE cis-reporter, Attagene RNA transcript; actives raise or lower the signal. In a few lines: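 Cells used were human hepatoma HepG2, transfected with multiple reporter transcription units under cis-regulatory promoters. Reporter mRNA, read 24 h post-dosing via fluorescent RT-PCR products on capillary electrophoresis, was fitted bidirectionally relative to DMSO.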

A short description of test [17]: ATG_Ets_CIS: Attagene CIS-FACTORIAL HepG2 Assay for human Erythroblast Transformation Specific (ETS) (AID 2282941). The conditions noted are these: HepG2 ETS cis-reporter transcription, actives raise or lower the signal. In short, it runs like this: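 Bidirectional fit versus DMSO of reporter mRNA signal, detected by RT-PCR and capillary electrophoresis in HepG2 cells transiently transfected with cis-element reporters and dosed 24 h.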

Test [18] addresses Hepatocyte nuclear factor 3-beta (Homo sapiens) (UniProt Q9Y261). In words: ATG_FoxA2_CIS: Attagene CIS-FACTORIAL HepG2 Assay for human Forkhead box A2 (FOXA2) (AID 2282942). The conditions noted are these: HepG2 cis-reporter transcription factor activity, 24 h; actives raise or lower the signal. In a few lines:
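Reporter transcript induction is measured by fluorescence after capillary electrophoresis of RT-PCR products from HepG2 cells exposed 24 h. Cis-regulated reporter units report endogenous factor activity; curves fitted both directions against DMSO.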

Test [19] can be described thus: ATG_FoxO_CIS: Attagene CIS-FACTORIAL HepG2 Assay for human Forkhead box O (FoxO) (AID 2282943). The conditions noted are these: HepG2 Attagene cis-reporter, FoxO element, mRNA; actives raise or lower the signal. In short, it runs like this: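 Transfected HepG2 reporter cells exposed to test chemical for 24 h; reporter RNA measured by reverse transcription, PCR and fluorescent capillary electrophoresis; curves fitted for increases and decreases against DMSO.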

A short description of test [20]: ATG_GATA_CIS: Attagene CIS-FACTORIAL HepG2 Assay for human GATA Binding Protein (AID 2282944). Conditions: HepG2 GATA cis-element reporter, Attagene multiplex mRNA; actives raise or lower the signal. In a few lines: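 Endogenous transcription factor activity was captured through cis-promoter-driven reporters in transfected HepG2 cells. After 24 h exposure, reporter transcripts were quantified by RT-PCR with fluorescent capillary electrophoresis, and responses fitted both directions against DMSO.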

Chain of Retinoic acid receptor alpha (Homo sapiens) (P10276 whole entry, looked up): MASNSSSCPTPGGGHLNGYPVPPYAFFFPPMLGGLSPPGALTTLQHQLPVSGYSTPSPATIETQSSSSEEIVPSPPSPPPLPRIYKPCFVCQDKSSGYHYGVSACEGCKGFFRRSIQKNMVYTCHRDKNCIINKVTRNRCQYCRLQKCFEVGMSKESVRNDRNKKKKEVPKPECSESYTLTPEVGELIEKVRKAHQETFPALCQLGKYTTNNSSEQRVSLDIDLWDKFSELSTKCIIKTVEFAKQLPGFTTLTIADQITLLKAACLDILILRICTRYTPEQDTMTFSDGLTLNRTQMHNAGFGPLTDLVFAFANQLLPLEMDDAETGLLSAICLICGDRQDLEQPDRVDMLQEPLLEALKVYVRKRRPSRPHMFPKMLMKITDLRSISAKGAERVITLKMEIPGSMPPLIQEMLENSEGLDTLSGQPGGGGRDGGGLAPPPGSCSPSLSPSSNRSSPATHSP
Chain of Aryl hydrocarbon receptor (Homo sapiens) (P35869 whole entry, looked up): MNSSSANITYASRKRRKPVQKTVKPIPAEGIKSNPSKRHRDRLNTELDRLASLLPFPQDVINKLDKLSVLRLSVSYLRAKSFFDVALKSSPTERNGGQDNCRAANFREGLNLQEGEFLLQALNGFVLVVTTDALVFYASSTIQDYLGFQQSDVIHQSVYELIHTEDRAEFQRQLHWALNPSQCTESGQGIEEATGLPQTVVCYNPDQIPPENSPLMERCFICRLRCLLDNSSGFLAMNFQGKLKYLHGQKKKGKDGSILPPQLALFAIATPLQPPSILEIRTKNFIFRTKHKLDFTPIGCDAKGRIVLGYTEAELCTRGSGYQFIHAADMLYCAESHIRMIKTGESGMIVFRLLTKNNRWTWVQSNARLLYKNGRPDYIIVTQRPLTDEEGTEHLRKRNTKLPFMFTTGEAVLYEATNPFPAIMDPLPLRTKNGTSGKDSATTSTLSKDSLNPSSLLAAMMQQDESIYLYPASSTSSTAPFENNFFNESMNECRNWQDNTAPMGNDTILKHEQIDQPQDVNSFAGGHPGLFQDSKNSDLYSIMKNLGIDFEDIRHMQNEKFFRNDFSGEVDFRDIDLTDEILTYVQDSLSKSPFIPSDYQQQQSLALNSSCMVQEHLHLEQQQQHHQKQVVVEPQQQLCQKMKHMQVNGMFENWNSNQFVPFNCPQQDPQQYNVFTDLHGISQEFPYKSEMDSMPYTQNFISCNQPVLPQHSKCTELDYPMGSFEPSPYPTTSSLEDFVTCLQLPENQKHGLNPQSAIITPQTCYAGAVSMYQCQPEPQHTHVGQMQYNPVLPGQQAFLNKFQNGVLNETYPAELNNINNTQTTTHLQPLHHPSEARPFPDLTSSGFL
Chain of Transcription factor E2F1 (Homo sapiens) (Q01094 whole entry, looked up): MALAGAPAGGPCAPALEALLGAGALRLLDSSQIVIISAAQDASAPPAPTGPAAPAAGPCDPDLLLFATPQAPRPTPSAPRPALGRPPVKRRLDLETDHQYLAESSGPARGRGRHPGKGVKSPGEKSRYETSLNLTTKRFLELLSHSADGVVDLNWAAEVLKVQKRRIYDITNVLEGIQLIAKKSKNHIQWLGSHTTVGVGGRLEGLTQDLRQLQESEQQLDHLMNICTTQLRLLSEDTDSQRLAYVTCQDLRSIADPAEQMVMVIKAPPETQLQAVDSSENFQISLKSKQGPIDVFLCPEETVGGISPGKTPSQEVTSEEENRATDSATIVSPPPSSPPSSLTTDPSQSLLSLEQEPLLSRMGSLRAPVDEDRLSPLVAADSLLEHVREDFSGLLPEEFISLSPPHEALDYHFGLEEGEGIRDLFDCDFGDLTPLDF
Chain of Hepatocyte nuclear factor 3-beta (Homo sapiens) (Q9Y261 whole entry, looked up): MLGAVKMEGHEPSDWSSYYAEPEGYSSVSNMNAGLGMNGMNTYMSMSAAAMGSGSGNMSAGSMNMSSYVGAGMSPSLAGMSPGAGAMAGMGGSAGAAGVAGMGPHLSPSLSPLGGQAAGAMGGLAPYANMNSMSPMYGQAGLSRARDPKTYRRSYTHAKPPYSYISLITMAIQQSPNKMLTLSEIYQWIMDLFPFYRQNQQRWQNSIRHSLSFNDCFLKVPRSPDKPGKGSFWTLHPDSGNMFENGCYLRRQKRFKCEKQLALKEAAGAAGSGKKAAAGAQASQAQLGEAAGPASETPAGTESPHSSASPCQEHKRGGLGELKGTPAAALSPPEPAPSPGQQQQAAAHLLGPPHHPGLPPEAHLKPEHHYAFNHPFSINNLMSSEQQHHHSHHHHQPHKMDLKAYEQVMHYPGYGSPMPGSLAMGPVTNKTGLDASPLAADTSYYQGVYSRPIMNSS
Chain of CCAAT/enhancer-binding protein beta (Homo sapiens) (P17676 whole entry, looked up): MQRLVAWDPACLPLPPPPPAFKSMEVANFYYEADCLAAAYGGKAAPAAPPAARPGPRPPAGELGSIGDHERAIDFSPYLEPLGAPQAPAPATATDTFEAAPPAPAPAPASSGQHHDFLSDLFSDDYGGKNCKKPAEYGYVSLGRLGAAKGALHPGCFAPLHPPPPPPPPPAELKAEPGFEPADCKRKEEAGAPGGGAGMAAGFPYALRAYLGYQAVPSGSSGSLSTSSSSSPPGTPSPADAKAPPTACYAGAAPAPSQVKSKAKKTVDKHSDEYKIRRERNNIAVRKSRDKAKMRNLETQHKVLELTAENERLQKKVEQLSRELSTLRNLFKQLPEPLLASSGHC

For the compound `CCCC=C(C=O)CC`, the compound was called inactive in test [1], in test [2], in test [3], in test [4], in [5] and in test [7]. Moreover, the call in [8], in test [9], in [10], in test [11], in [12] and in [13] was inactive. Further, the call in test [14], in test [15], in test [16], in [17], in test [18] and in test [19] was inactive. Further, in test [20], the call was inactive. In addition, the AC50 in [6] was 100 µM (active).
On to `CC(C)(C)N`, for which the call in test [1], in test [2], in [3], in [4], in [5] and in [6] was inactive. Further, the compound was called inactive in test [7], in test [8], in test [9], in test [10], in test [11] and in test [12]. Further, the compound was called inactive in test [13], in test [14], in test [15], in test [16], in [17] and in test [18]. Besides, the compound was called inactive in [19] and in test [20].
In the case of `CC(C)c1cc(C(C)C)cc(C(C)C)c1`, the call in test [1], in test [2], in [6], in [9], in [11] and in test [13] was inactive. Further, the outcome in test [14], in [15] and in [19] was inactive. Further, the half-maximal activity concentration (AC50) in test [3] was 182 µM (active); in [4], 36 µM (active); in test [5], 25.9 µM (active); in [7], 125 µM (active); in test [8], 180 µM (active); in test [10], 59.5 µM (active). Besides, the AC50 was 23.7 µM (active) in [12]; 168 µM (active) in test [16]; 169 µM (active) in test [17]; 160 µM (active) in test [18]; 178 µM (active) in test [20].
As for `COC(=O)c1ccccc1C`, the call in test [1], in test [2], in test [3], in [4], in [5] and in test [6] was inactive. Moreover, the outcome in [7], in test [8], in [9], in [10], in [11] and in [12] was inactive. Moreover, the call in [13], in test [14], in [15], in [16], in test [17] and in [18] was inactive. The compound was classed as inactive in test [19] and in [20].

As a reminder, the AC50 is the concentration giving half of the maximal activity seen.
